Source: PubChem BioAssay (NCI)
Compounds without any hit were thinned out: in the full panel of roughly 79,000, 15% have a hit. The source made the active and inactive calls. Rule as the data show it: active = growth inhibition above about 70%; inactive = the rest.

Legend:
[1] = NCI Yeast Anticancer Drug Screen. Data for the rad52 strain (AID 147);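 also: 0% = growth of vehicle-treated control cultures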; conditions: S. cerevisiae rad52 mutant growth inhibition, active compounds read high
Procedure, shortened: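 Genetically altered yeast (DNA damage repair defect) treated with compound; inhibition calculated relative to vehicle.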

[2] = NCI Yeast Anticancer Drug Screen. Data for the wt1 strain (AID 149);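 also: 0% = growth of vehicle-treated wt1 cultures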; conditions: S. cerevisiae wt1 strain (SPY 50644) growth inhibition, active compounds read high
Procedure, shortened: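 Readout: yeast growth inhibition, normalised to vehicle controls, in the wt1 strain exposed to test compounds.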

[3] = NCI Yeast Anticancer Drug Screen. Data for the rad50EPP+ strain (AID 151);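 also: 0% = growth of vehicle-treated control cultures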; conditions: S. cerevisiae rad50 mutant strain, active compounds read high
Procedure, shortened: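 Strain rad50EPP+; compound exposure; % growth inhibition vs vehicle.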

[4] = NCI Yeast Anticancer Drug Screen. Data for the mgt1 strain (AID 153); conditions: S. cerevisiae mgt1 mutant growth inhibition, active compounds read high
Procedure, shortened: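 Read-out: yeast growth inhibition vs vehicle control. Strain mgt1, drawn from a panel altered in DNA damage repair or cell cycle control.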

[5] = NCI Yeast Anticancer Drug Screen. Data for the rad50 strain (AID 155);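 also: 0% = growth of vehicle-only cultures of the same strain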; conditions: S. cerevisiae rad50 strain growth inhibition, active compounds read high
Procedure, shortened: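 Compounds were tested on a yeast strain with an engineered DNA damage repair alteration; the reported value is growth inhibition normalised to vehicle treatment.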

[6] = NCI Yeast Anticancer Drug Screen. Data for the mec2-1 strain (AID 157); conditions: S. cerevisiae mec2-1 strain, active compounds read high
Procedure, shortened: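 Cells of the genetically defined mec2-1 yeast strain are incubated with test compound. Inhibition of growth is calculated against vehicle-treated controls.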

[7] = NCI Yeast Anticancer Drug Screen. Data for the rad14 strain (AID 159);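 also: 0% = growth of vehicle-treated control cultures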; conditions: S. cerevisiae rad14 strain growth inhibition, active compounds read high
Procedure, shortened: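 Compound-treated yeast with a defined DNA-repair lesion; growth inhibition normalised to vehicle-treated cultures.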

[8] = NCI Yeast Anticancer Drug Screen. Data for the sgs1 mgt1 strain (AID 161);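 also: 0% = growth of cultures given vehicle only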; conditions: S. cerevisiae sgs1 mgt1 strain, active compounds read high
Procedure, shortened: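 Inhibition of yeast growth, normalised to vehicle-treated controls, is reported for a strain bearing genetic alterations in DNA damage repair.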

[9] = NCI Yeast Anticancer Drug Screen. Data for the CLN2oe strain (AID 163);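 also: 0% = growth of vehicle-only control cultures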; conditions: S. cerevisiae CLN2oe strain, active compounds read high
Procedure, shortened: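 Strain altered in cell-cycle control, incubated with compound; growth compared to solvent-treated controls.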

[10] = NCI Yeast Anticancer Drug Screen. Data for the cln2 rad14 strain (AID 165);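 also: 0% = growth equal to vehicle treated cultures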; conditions: S. cerevisiae cln2 rad14 strain, active compounds read high
Procedure, shortened: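 The screen exposed genetically defined yeast (cln2 rad14) to test compounds and scored growth inhibition relative to vehicle-treated controls.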

[11] = NCI Yeast Anticancer Drug Screen. Data for the bub3 strain (AID 167); conditions: S. cerevisiae bub3 mutant strain, active compounds read high
Procedure, shortened: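 Growth of a checkpoint-deficient yeast mutant is measured after compound exposure. Values represent inhibition relative to vehicle.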

[12] = NCI Yeast Anticancer Drug Screen. Data for the wt2 strain (AID 169);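 also: 0% = growth of vehicle-treated yeast cultures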; conditions: S. cerevisiae wt2 strain growth inhibition, active compounds read high
Procedure, shortened: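 Steps: yeast strain treated with compound; growth recorded; inhibition calculated relative to cultures given vehicle alone.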

[13] = NCI Yeast Anticancer Drug Screen. Data for the mlh1 strain (AID 171);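 also: 0% = growth of vehicle-treated control cultures of the same strain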; conditions: S. cerevisiae mlh1 strain growth inhibition, active compounds read high
Procedure, shortened: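 Yeast screen: mutant strain plus compound, growth scored against vehicle control wells.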

[14] = NCI Yeast Anticancer Drug Screen. Data for the sgs1 strain (AID 173);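 also: 0% = growth of vehicle-only control cultures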; conditions: S. cerevisiae sgs1 mutant, active compounds read high
Procedure, shortened: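 Inhibition of yeast growth served as the measure. The mutant strain was treated with each compound, and growth was normalised to cultures receiving vehicle alone.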

[15] = NCI Yeast Anticancer Drug Screen. Data for the mlh1 rad18 strain (AID 175); conditions: S. cerevisiae mlh1 rad18 strain growth inhibition, active compounds read high
Procedure, shortened: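 Compound-treated yeast growth, normalised to vehicle controls. Strain bears defined DNA repair mutations.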

[16] = NCI Yeast Anticancer Drug Screen. Data for the rad18 strain (AID 177); conditions: S. cerevisiae rad18 mutant growth inhibition, active compounds read high
Procedure, shortened: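 Inhibition values reflect reduced yeast growth compared with vehicle-treated controls, using a strain engineered with a DNA damage repair defect.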

[17] = at 5.0 µM (retest, dose inferred, filed as 0.5)
[18] = at 50.0 µM (retest, dose inferred, filed as 5.0)

Measured: growth inhibition

COC(=O)CC1(O)C(/C=C/c2ccccc2)C(C(=O)OC)C(=O)C(C(=O)OC)C1C(=O)OC (stereo unspecified)
active: [11]; at 50.0 µM 74.2% | [15]; at 50.0 µM 85.3%
inactive: [1]; at 1.2 µM 0% | [1]; at 3.7 µM 0% | [1]; at 11.0 µM 1% | [1]; at 33.0 µM 2% | [1]; at 100.0 µM 13% | [2]; at 1.2 µM 1% | [2]; at 3.7 µM 1% | [2]; at 11.0 µM 1% | [2]; at 33.0 µM -1% | [2]; at 100.0 µM -1% | [3]; at 1.2 µM -7% | [3]; at 3.7 µM -6% | [3]; at 11.0 µM -7% | [3]; at 33.0 µM -6% | [3]; at 100.0 µM -16% | [4]; at 1.2 µM -2% | [4]; at 3.7 µM -3% | [4]; at 11.0 µM -3% | [4]; at 33.0 µM 13% | [4]; at 100.0 µM 43% | [5]; at 1.2 µM -1% | [5]; at 3.7 µM -1% | [5]; [17] -3% | [5]; at 11.0 µM 2% | [5]; at 33.0 µM 1% | [5]; [18] 6% | [5]; at 50.0 µM 38.9% | [5]; at 100.0 µM 4% | [6]; at 1.2 µM -3% | [6]; at 3.7 µM -1% | [6]; [17] 1% | [6]; at 11.0 µM -4% | [6]; at 33.0 µM -2% | [6]; [18] 20% | [6]; at 50.0 µM 50% | [6]; at 100.0 µM 12% | [7]; at 1.2 µM -4% | [7]; at 3.7 µM -1% | [7]; at 11.0 µM 0% | [7]; at 33.0 µM 0% | [7]; at 100.0 µM 2% | [8]; [17] -1% | [8]; [18] 23% | [8]; at 50.0 µM 48% | [9]; at 1.2 µM -2% | [9]; at 3.7 µM 1% | [9]; at 11.0 µM -2% | [9]; at 33.0 µM -7% | [9]; at 100.0 µM 39% | [10]; [17] -18% | [10]; [18] 44% | [10]; at 50.0 µM -0.7% | [11]; at 1.2 µM -4% | [11]; at 3.7 µM -5% | [11]; [17] -2% | [11]; at 11.0 µM -2% | [11]; at 33.0 µM -4% | [11]; [18] 6% | [11]; at 100.0 µM -5% | [12]; at 1.2 µM -2% | [12]; at 3.7 µM -2% | [12]; at 11.0 µM 0% | [12]; at 33.0 µM -1% | [12]; at 100.0 µM 7% | [13]; at 1.2 µM 1% | [13]; at 3.7 µM -1% | [13]; at 11.0 µM 0% | [13]; at 33.0 µM 1% | [13]; at 100.0 µM 5% | [14]; at 1.2 µM -1% | [14]; at 3.7 µM 1% | [14]; at 11.0 µM 1% | [14]; at 33.0 µM 4% | [14]; at 100.0 µM 43% | [15]; [17] 6% | [15]; [18] 30% | [16]; at 1.2 µM 0% | [16]; at 3.7 µM -2% | [16]; at 11.0 µM -4% | [16]; at 33.0 µM 3% | [16]; at 100.0 µM 4%

O=C(c1ccc([N+](=O)[O-])cc1)C1N=NCC1c1ccccc1 (stereo unspecified)
inactive: [1]; at 1.2 µM 2% | [1]; at 3.7 µM 5% | [1]; at 11.0 µM 6% | [1]; at 33.0 µM 7% | [1]; at 100.0 µM 45% | [2]; at 1.2 µM 2% | [2]; at 3.7 µM 1% | [2]; at 11.0 µM 4% | [2]; at 33.0 µM 1% | [2]; at 100.0 µM 9% | [3]; at 1.2 µM -2% | [3]; at 3.7 µM -3% | [3]; at 11.0 µM -2% | [3]; at 33.0 µM 9% | [3]; at 100.0 µM 37% | [4]; at 1.2 µM -4% | [4]; at 3.7 µM -2% | [4]; at 11.0 µM 0% | [4]; at 33.0 µM 19% | [4]; at 100.0 µM 62% | [5]; at 1.2 µM 4% | [5]; at 3.7 µM 4% | [5]; [17] 13% | [5]; at 11.0 µM 5% | [5]; at 33.0 µM 7% | [5]; [18] 11% | [5]; at 50.0 µM 31% | [5]; at 100.0 µM 34% | [6]; at 1.2 µM -2% | [6]; at 3.7 µM 1% | [6]; [17] 0% | [6]; at 11.0 µM 1% | [6]; at 33.0 µM 1% | [6]; [18] 22% | [6]; at 50.0 µM 20.8% | [6]; at 100.0 µM 45% | [7]; at 1.2 µM 1% | [7]; at 3.7 µM 2% | [7]; at 11.0 µM 6% | [7]; at 33.0 µM 13% | [7]; at 100.0 µM 51% | [8]; [17] 3% | [8]; [18] 27% | [8]; at 50.0 µM 59% | [9]; at 1.2 µM 0% | [9]; at 3.7 µM 2% | [9]; at 11.0 µM 4% | [9]; at 33.0 µM 9% | [9]; at 100.0 µM 54% | [10]; [17] 5% | [10]; [18] 27% | [10]; at 50.0 µM 55.6% | [11]; at 1.2 µM 0% | [11]; at 3.7 µM -3% | [11]; [17] -3% | [11]; at 11.0 µM 2% | [11]; at 33.0 µM 11% | [11]; [18] 30% | [12]; at 1.2 µM 0% | [12]; at 3.7 µM -1% | [12]; at 11.0 µM 1% | [12]; at 33.0 µM 4% | [12]; at 100.0 µM 64% | [13]; at 1.2 µM -1% | [13]; at 3.7 µM 0% | [13]; at 11.0 µM 3% | [13]; at 33.0 µM 5% | [13]; at 100.0 µM 64% | [14]; at 1.2 µM 0% | [14]; at 3.7 µM 1% | [14]; at 11.0 µM 3% | [14]; at 33.0 µM 13% | [15]; [17] -3% | [15]; [18] 35% | [15]; at 50.0 µM 42% | [16]; at 1.2 µM 2% | [16]; at 3.7 µM 0% | [16]; at 11.0 µM 7% | [16]; at 33.0 µM 1% | [16]; at 100.0 µM 40%
active: [11]; at 50.0 µM 71.8% | [11]; at 100.0 µM 75% | [14]; at 100.0 µM 78%

O=[N+]([O-])c1cc(F)c(F)cc1Sc1cc(F)c(F)cc1[N+](=O)[O-]
active: [1]; at 11.0 µM 92% | [1]; at 33.0 µM 98% | [1]; at 100.0 µM 97% | [2]; at 11.0 µM 85% | [2]; at 33.0 µM 98% | [2]; at 100.0 µM 98% | [3]; at 11.0 µM 96% | [3]; at 33.0 µM 98% | [3]; at 100.0 µM 98% | [4]; at 11.0 µM 80% | [4]; at 33.0 µM 99% | [4]; at 100.0 µM 96% | [5]; at 11.0 µM 91% | [5]; at 33.0 µM 98% | [5]; [18] 98% | [5]; at 50.0 µM 98.4% | [5]; at 100.0 µM 97%
inactive: [1]; at 1.2 µM 6% | [1]; at 3.7 µM 37% | [2]; at 1.2 µM -4% | [2]; at 3.7 µM 8% | [3]; at 1.2 µM 30% | [3]; at 3.7 µM 68% | [4]; at 1.2 µM -4% | [4]; at 3.7 µM 3% | [5]; at 1.2 µM 6% | [5]; at 3.7 µM 27% | [5]; [17] 66% | [6]; at 1.2 µM -2% | [6]; at 3.7 µM 14%
